Out of some 360,000 compounds screened, about 25,000 (6.9%) were called active. About 9% were inconclusive and are not listed. Shown is part of a subset that was picked to be rich in actives. Unmarked numbers belong to inactive results. Calls come from the whole dose curve; as a rule, active = well fitted inhibition curve with a large enough effect; inconclusive = small, poorly fitted or top-dose-only effect; inactive = flat fitted curve, though single readings scatter.
Each compound was assayed against Luciferin 4-monooxygenase (Photinus pyralis) (UniProt P08659) (assay: qHTS profiling assay for firefly luciferase inhibitor/activator using purifed enzyme and Km concentrations of substrates (counterscreen for miR-21 project)). Conditions: purified FLuc, luminescence inhibition; series mostly up to 57.5 µM; activity change, negative = inhibition: at the top concentration.
Summary of the method: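 Purified P. pyralis luciferase, 10 nM final, with Km-level 10 uM D-luciferin and 10 uM ATP in 50 mM Tris acetate pH 7.5, 10 mM Mg acetate, 0.01% Tween-20, 0.05% BSA; 6-point qHTS titration about 60 µM downward; luminescence read.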
Note: nearly all actives have a fitted effect of over 55% in size.
Potency is the fitted concentration of half-maximal effect.
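Throughout, for activity change, negative = inhibition: plate controls were vehicle for no effect and reference inhibitor for full effect.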

Luciferin 4-monooxygenase (Photinus pyralis), sequence (P08659 whole entry, looked up): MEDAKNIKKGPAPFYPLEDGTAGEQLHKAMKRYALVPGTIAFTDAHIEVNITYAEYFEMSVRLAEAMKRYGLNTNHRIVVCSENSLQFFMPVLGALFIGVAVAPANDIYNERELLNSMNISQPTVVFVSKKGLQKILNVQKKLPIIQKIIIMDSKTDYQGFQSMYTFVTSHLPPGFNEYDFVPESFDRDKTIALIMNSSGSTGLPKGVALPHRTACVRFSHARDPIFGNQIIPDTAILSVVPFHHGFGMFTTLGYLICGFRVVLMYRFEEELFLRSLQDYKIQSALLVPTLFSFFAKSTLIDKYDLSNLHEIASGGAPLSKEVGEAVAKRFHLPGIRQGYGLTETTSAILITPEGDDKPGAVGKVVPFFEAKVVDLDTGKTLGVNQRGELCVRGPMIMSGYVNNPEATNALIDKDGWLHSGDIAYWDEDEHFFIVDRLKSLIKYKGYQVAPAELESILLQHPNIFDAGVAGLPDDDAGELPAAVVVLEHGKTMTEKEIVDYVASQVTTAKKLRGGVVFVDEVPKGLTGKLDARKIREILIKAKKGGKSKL

Compound	activity change, negative = inhibition	Potency
CCCc1cc(=O)oc2c(C)c(OCC(=O)N3CCC(C(=O)O)CC3)ccc12	3.56%	–
CN(C)c1ccc(NC(=O)c2ccncc2)c2ccccc12	2.99%	–
Cc1ccc(C(=O)COC(=O)CCN2C(=O)C3C4CC(C(Br)C4Br)C3C2=O)cc1 (configuration not stated)	1.77%	–
Cc1cc(=O)[nH]c(SCC(=O)Nc2ccc(Br)cc2)n1	-4.58%	–
O=C(CNC(=O)c1ccccc1)NCC(=O)OCC(=O)c1ccccc1	-4.07%	–
CN(C)S(=O)(=O)c1cccc(NC(=O)COc2ccc3ccccc3c2)c1	–	6.01 µM (active)
Cc1ccc(C(=O)CSc2ccccc2C(=O)O)cc1	–	4.26 µM (active)
C=CC[n+]1c(-c2ccc(C)cc2)csc1NNC(=O)Nc1ccccc1	–	19 µM (active)
O=c1onc(-c2cccs2)n1Cc1ccccc1	2.16%	–
O=C1C2C3C=CC(C3)C2C(=O)N1c1ccc(-c2nc3ccccc3c(=O)o2)cc1 (configuration not stated)	–	9.53 µM (active)
Cc1cccc(NC(=O)C2CCN(S(=O)(=O)c3c(C)noc3/C=C/c3ccco3)CC2)c1	-0.915%	–
COc1ccc(CN(C)C(=O)CC(c2ccccc2)c2ccccc2)cc1	0.703%	–
CCOC(=O)c1c(C)[nH]c(CCC(=O)Nc2ccc(OC)c(OC)c2)c1C	-6.27%	–
CN(C)/C=C1\C=C(c2ccccc2)OC1=O	-15%	–
O=C(/C=C/c1ccc(Cl)c([N+](=O)[O-])c1)c1cccnc1	6.73%	–
COc1cccc(-c2n[nH]c3c2C(c2cccc(O)c2)N(C)C3=O)c1 (configuration not stated)	-14.7%	–
Cc1cc(C)cc(NC(=O)NC2CCCCCCC2)c1	–	10.7 µM (active)
Cc1ccc(C(=O)Nc2nnc(-c3ccncc3)s2)o1	-0.508% [at 2.3 µM]	–
O=C(Nc1cc(-c2nc3ccccc3o2)ccc1Cl)c1cc([N+](=O)[O-])ccc1N1CCOCC1	-12.3%	–
CCOc1ccc(OCC)c(Nc2nc3ccccc3n3nnnc23)c1	-4.04%	–
Cc1ccc(-c2noc(-c3ccccc3C(=O)NCC3CCCO3)n2)cc1 (configuration not stated)	–	4.78 µM (active)
COc1ccc(NC(=O)Cn2c(=O)n(Cc3ccc(C(=O)NCc4ccccc4Cl)cc3)c(=O)c3ccccc32)cc1	-5.56%	–
O=C(c1ccco1)N1CCN(C(=O)c2cc(-c3ccccc3F)no2)CC1	–	13.5 µM (active)
CCCCN(C(=O)C(CCSC)N1C(=O)c2ccccc2C1=O)c1c(N)n(CCC)c(=O)[nH]c1=O (configuration not stated)	-0.596%	–
COc1cccc(CNC(=O)Cn2c(=O)c3cccn3c3ccc(F)cc32)c1OC	1.88%	–
Cc1nnc(NC(=O)C(c2ccccc2)c2ccccc2)s1	-1.25%	–

Compound	activity change, negative = inhibition	Potency
O=C(CN(c1ccccc1)S(=O)(=O)c1ccc(Cl)cc1)Nc1ccccc1C(=O)N1CCCC1	-0.092%	–
Cc1ccc(/C=N/NC(=O)Cn2nc(C)c(Br)c2C)o1	3.49%	–
COc1ccc(N2CCN(c3nc(-c4ccccc4F)nc4ccccc34)CC2)cc1	6.38%	–
COc1cc(/C=N/NC(=O)c2ccoc2C)ccc1OCCN1CCCCC1	-1.73%	–
Cc1ccccc1C(=O)O	1.05%	–
CCc1ccc(NC(=O)c2cc(S(=O)(=O)N3CCCC(C)C3)cn2C)cc1 (configuration not stated)	-1.37%	–
Cc1ccc(C(=O)Nc2c(C(=O)NC(C)(C)C)oc3ccccc23)cc1	2.44%	–
O=C(NCCSc1ccccc1)c1ccco1	–	23.9 µM (active)
Cc1nc(SCCOc2ccc(Cl)cc2)[nH]c(=O)c1Cc1ccccc1	0.0351%	–
O=C(Nc1ccccc1N1CCCCC1)c1ccc2nccnc2c1	-1.25%	–
COc1cc(OC)c(N(C)C(=O)c2cc3c(=O)oc4ccccc4c3s2)cc1Cl	-0.794%	–
COc1cccc(/C=N/Nc2cc(C)nc(-c3ccccc3O)n2)c1O	–	7.57 µM (active)
CC[C@H](C)C(=O)N[C@H]1CCCN1C(=O)/C=C/c1ccccc1	4.5%	–
COc1ccccc1CNC(=O)CCn1c(=O)c2ccccc2n(CC(=O)Nc2cccc(Cl)c2)c1=O	-0.523%	–
COc1ccccc1C(=O)NC(CCSC)C(=O)N1CCN(C/C=C/c2ccccc2)CC1 (configuration not stated)	11.5%	–
COc1ccc(CCNc2nc3c(-c4cccc(F)c4)nnn3c3ccccc23)cc1OC	-2.73%	–
CCc1ccc(NC(=O)C2CCCN2S(=O)(=O)c2ccc3nc(-c4ccccc4)[nH]c3c2)cc1 (configuration not stated)	-18.6%	–
N#Cc1ccc(C2=CC(=O)C[C@H](c3ccc(Cl)cc3)C2)cc1	-16.3%	–
CCCCc1nn2c(=O)cc(COC(=O)c3ccccc3NC(=O)C(C)(C)C)nc2s1	-3.42%	–
Cc1cc(C)cc(NC(=O)CCCc2nc(-c3ccccc3Cl)no2)c1	5.49%	–
CC(=O)Oc1ccc(-c2nc3c(C)cccc3c(=O)o2)cc1	-16.3%	–
O=C(NC1CC(=O)N(c2ccc(Cl)cc2)C1)C1CCCC1 (configuration not stated)	-5.39%	–
CCCCCc1ccc(-c2cn(Cc3ccc4ccccc4c3)nn2)cc1	1.7%	–
Cc1cc(C)cc(OC(C)C(=O)Nc2nc3c(s2)CCCC3)c1 (configuration not stated)	-9.73%	–
COc1ccc(Cn2ccnc2SCC(=O)NCc2ccco2)cc1	0.425%	–
COc1cc(SC)ccc1C(=O)Nc1cc(C)ccn1	–	1.35 µM (active)
